From PubChem BioAssay
TDP1 cell noCPT – qHTS for Inhibitors of human tyrosyl-DNA phosphodiesterase 1 (TDP1): qHTS in cells in absence of CPT | actives 15% (n = 420,000) | DT40 Tdp1-/- hTDP1 cells, no CPT, ATP luminescence, 48 h | AID 686978, 2013 | Potency, µM (titrated, usually from 46.2 µM), without a hit: top-dose activity change, negative = growth inhibition, usual class: inhibitors; further: potency means the concentration at half of the fitted maximal effect; nearly all actives have a fitted effect of over 55% in size
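Luminescent ATP content (CellTiter-Glo) served as the growth readout. Knockout chicken DT40 cells expressing human TDP1 were exposed to compounds without camptothecin for a minimum 48 hr at 37 °C.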
HT1080NT lethal – kills 2HG-producing HT-1080-NT fibrosarcoma cells; Potency, µM (doses to about 46.1 µM), inactives show top-dose activity, negative = less viability, actives largely listed as cytotoxic; AID 686970; actives 1.6% (n = 360,000); HT-1080-NT fibrosarcoma viability, CellTiter-Glo ATP luminescence, 48 h;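 further: NT is the 2HG producing partner of a matched IDH1 knockdown line; potency means the concentration at half of the fitted maximal effect; 0% = DMSO-treated cells and -100% = media-only wells without cells; nearly all actives have a fitted effect of over 55% in size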
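Read-out is CellTiter-Glo luminescence after 10 minutes at room temperature, following 48 hours' compound treatment of HT-1080-NT cells (750 cells/well, RPMI, 5% FBS, 37 degrees C).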
HT1080 IDH1KD tx – HT-1080 IDH1 knockdown cell toxicity (counter line) | HT-1080 IDH1 knockdown viability, ATP luminescence, 48 h | Potency, µM (highest dose often 46.1 µM), for inactives: at the top dose activity, negative = toxicity, hits mostly cytotoxic | actives 2% (n = 360,000) | AID 686971;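 further: potency means the concentration at half of the fitted maximal effect; 0% = DMSO wells and -100% = cell-free medium wells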
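CellTiter-Glo luminescence after 48 h compound exposure at 37 degrees C of IDH1-knockdown HT-1080 cells in 5% FBS RPMI. %Activity scaled between DMSO wells and cell-free media wells, with curves fitted and assigned curve classes.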
TDP1 cell CPT – DT40-hTDP1 cell growth loss with CPT. chicken DT40 Tdp1-/-;hTDP1 cells + 20 nM CPT, ATP luminescence, 48 h. Potency, µM (top dose mostly 46.2 µM), for inactives: at the highest dose activity change, negative = growth inhibition, most hits filed as inhibitors. actives 12% (n = 420,000). AID 686979; further: potency means the concentration at half of the fitted maximal effect; nearly all actives have a fitted effect of over 55% in size
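Chicken DT40 Tdp1-/- cells stably complemented with human TDP1 were seeded at 400 cells/well in medium containing 20 nM camptothecin, exposed to pin-transferred compounds, and grown at 37 °C for at least 48 hr. Viability was read as ATP luminescence.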
IL1B secr inh – blocks inflammasome-driven IL-1 beta release; THP-1 LPS/ATP IL-1B secretion, AlphaLISA, 16 h; hits give low values; actives 4.7% (n = 360,000); activity change, % at 57.5 µM; in the data active means activity change below about -50%; inconclusive means mostly about -30% to -49%
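THP-1 cells pretreated 1 hr with compounds (up to 57.5 uM final), then stimulated with LPS (250 ng/mL final) plus ATP (1.25 mM final); secreted IL-1B measured by AlphaLISA after 16 hr, decreased signal indicating inhibition.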
An asterisk follows results filed as active; ? = inconclusive; . = no result shown; ! = not active in a repeat; [ ] = dose if it differs, or a comment. Only some compounds are listed: those with a hit (about 19% of all), similar ones and a draw of the others. Unless noted, the call rests on the fitted dose curve; in most records, active means well fitted curve in the direction sought with a large enough effect; inconclusive means small, poorly fitted or top-dose-only effect, or another doubt; inactive means no such curve, though single readings can be large; an effect the other way counts as inactive or inconclusive. Unless noted, on the % scale 0 is the no-effect control and ±100 the full control effect.

SMILES | TDP1 cell noCPT | HT1080NT lethal | HT1080 IDH1KD tx | TDP1 cell CPT | IL1B secr inh
COc1ccc(CN2CCN(Cc3cc(=O)oc4cc(C)ccc34)CC2)c(OC)c1OC | 16µM* | -24% | ? | 26µM* | -1
C[C@H]1C=C(C(=O)O)O[C@@H](OCc2ccc(CO)cc2)C1 | 15% | 12% | 13% | 13% | 0
COc1ccc(C(C(=O)NC2CCCC2)N(C(=O)c2ccco2)c2cc3c(cc2C(C)=O)OCO3)cc1 (centres undefined) | -26% | 10% | 2% | 7% | 0
CCOC(=O)C1CCN(C(=O)C2CCN(c3nc4ccc(OC)cc4s3)CC2)CC1 | 16µM* | -2% | -15% | 13µM* | -26
COc1ccc(NC(=O)Nc2cc(C)ccc2F)cc1OC | -13% | ? | ? | -2% | -51*
O=c1cc(O)c2sc(Nc3ccc(Cl)c(F)c3)nc2[nH]1 | 4.6µM* | -1% | -13% | 5.2µM* | 22
Cn1c(SCC(=O)c2ccc3c(c2)OCCO3)nnc1C1CC1 | -4% | 18% | 18% | -13% | -4
O=C(c1ccc(Cn2c(=O)[nH]c3ccccc3c2=O)cc1)N1CCN(c2ccccn2)CC1 | 23µM* | -4% | -2% | ? | ?
O=C(CSc1ncn(-c2ccccc2)n1)c1cccs1 | -15% | 12% | 15% | ? | -52*
Cc1ccccc1CNC(=O)c1ccc2nc(C(C)C)oc2c1 | -22% | . | . | -29% | .
COc1ccc(Nc2cc(C)c3cc(NC(=O)Cc4c(F)cccc4Cl)ccc3n2)cc1 | 13µM* | . | . | 16µM* | .
Fc1ccccc1Nc1c2c(nc3ccccc13)CCC2 | 21µM* | . | . | ? | .
CC(C)c1ccc(CC(=O)N2CCC2(C)C(=O)NS(=O)(=O)c2cccc(C#N)c2)cc1 (centres undefined) | -2% | 7% | 2% | 0% | 17
COc1cc(CNc2ncnc3c2ncn3[C@H]2CN(Cc3ccc(C(=O)O)cc3)C[C@@H](CO)O2)cc(OC)c1OC | 10% | 22% | ? | 1% | 61
Cc1cc(C(=O)CSc2nnnn2-c2ccccc2)c(C)n1CCc1ccccc1 | ? | -14% | -10% | -7% | -13
CC(=O)N1CCN(C(C(=O)Nc2c(C)cccc2C)c2cccc(F)c2)CC1 (centres undefined) | 1% | 16% | 20% | 2% | -3
C=CCOc1ccc(CNc2ccc(NC(=O)CC(C)C)cc2)cc1OC | ? | 9% | 12% | -29% | -2
O=C(O)CCCC[C@@H]1SC[C@@H]2NC(=O)N[C@@H]21 | 0% | 7% | 5% | 3% | -106*
C=C[C@]1(C)C=C2C(=O)[C@@]3(O)OC(=O)[C@@]4(CCCC(C)(C)[C@H]34)[C@@]2(O)CC1 | 1.6µM* | 2.9µM* | 2.9µM* | 0.65µM* | -113*
Cc1nc2ccc(NC(=O)c3ccco3)cc2nc1C | -12% | 2% | -1% | -5% | 1
COc1ccc(NC(=S)NCCc2c(C)[nH]c3ccc(OC)cc23)cc1 | ? | 7% | 5% | ? | -52*
O=C(NC12CC3CC(CC(C3)C1)C2)c1ccc(S(=O)(=O)N2CCOCC2)cc1 | ? | -4% | -9% | -14% | 15
CCCN(CCC)CCNC(=O)C1CCN(Cc2nc(-c3ccc(Cl)cc3)oc2C)CC1 | 23µM* | -18% | -22% | ? | ?
N/C(=N\OC(=O)Nc1ccccc1)c1ncc([N+](=O)[O-])s1 | 8.2µM* | ? | 21µM* | 3.3µM* | -64*
COc1ccc(C(C)=O)cc1Cn1c(C)c(C(=O)NCCC#N)sc1=O | ? | 11% | 25% | 3% | -16
SMILES | TDP1 cell noCPT | HT1080NT lethal | HT1080 IDH1KD tx | TDP1 cell CPT | IL1B secr inh
O=C(NCCc1ccccn1)c1cc(-c2ccccc2Cl)nc2ccccc12 | 18µM* | 1% | -8% | -30% | -4
COc1ccccc1-c1nnc2sc(-c3ccc(N(C)C)cc3)nn12 | 0.082µM* | 0.92µM* | 0.52µM* | 0.0073µM* | -1
Cc1cccc(-c2noc(CNC(=O)Nc3ccc(F)cc3)n2)c1 | 0% | 17% | 22% | -29% | -18
NC(=O)[C@@H]1CCCN1C(=O)c1cc(NC(=O)c2ccccc2)cc2ncn(C3CCCC3)c12 | -15% | . | . | -17% | .
Cc1nn(C(C)(C)C)c(OC(=O)c2cccs2)c1S(=O)(=O)c1ccccc1 | ? | 21µM* | ? | -25% | 50
Nc1nc(N)c(N=O)c(Nc2cccc(Cl)c2)n1 | 10µM* | ? | ? | 5.8µM* | ?
CC(Sc1nnc2ccccn12)C(N)=O (centres undefined) | 0% | -2% | 9% | 1% | 24
O=C(COC(=O)CN1C(=O)c2ccccc2C1=O)Nc1cccc(F)c1 | -1% | 4%[9.24 µM] | -3% | -24% | 36
Cc1nc(C(=O)Nc2ccccc2Cl)cc2c1[nH]c1ccccc12 | 6.5µM* | -19% | -18% | ? | -2
O=C(NCc1ccccc1)C1=C[C@@H](c2ccc(C(F)(F)F)cc2)C[C@@H](OCCCCO)O1 | 26µM* | -7% | -6% | ? | -6
CC1Sc2ccc(C(=O)Nc3ncccc3O)cc2NC1=O (centres undefined) | ? | -3% | -1% | -24% | -6
O=C(OCc1ccccc1)N1CCC2CC1c1cc(-c3ccc(F)cc3)ccc12 (centres undefined) | ? | 1% | -1% | ? | 13
CCN(C(=O)c1cc2c(=O)[nH]c3ccc(C)cc3c2s1)c1ccc(F)cc1 | ? | -22% | 0% | ? | 22
C#CCN1C(=O)C(O)(CC(=O)/C=C/C=C/c2ccccc2)c2ccccc21 (centres undefined) | 23µM* | 5% | 8% | ? | -29
CCN(CC)S(=O)(=O)c1ccc(N2CCN(c3ccccc3OC)CC2)c(N)c1 | 7.3µM* | ? | ? | 9.2µM* | -26
COc1ccc(-c2coc3c(C(=O)NCc4cccs4)cccc23)c(C)c1 | 18µM* | ? | ? | 23µM* | -53*
Cc1noc(C)c1NC(=O)Nc1ccc2c(c1)C(=O)N([C@H](C)CO)C[C@H](C)[C@H](CN(C)C)O2 | -10% | -1% | -4% | 5% | -1
